Measurements: PubChem BioAssay AID488890 (Southern Research Specialized Biocontainment Screening …, 2010)
The whole screen tested about 320,000 compounds, of which about 1,300 (0.41%) were called active. Inconclusive results (about 3%) are left out. The rule behind the calls is not given here. Only a sample is shown. Potency and affinity values are given separately.

Experiment: growth inhibition of non-replicating M. tuberculosis (AID 488890);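 note: plate controls were DMSO cells for no effect and high antibiotic wells for full effect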
Conditions: Mycobacterium tuberculosis non-replicating, at 25 µM, stronger effect = higher value
CCN(CC1CCCN(CCc2cccc(OC)c2)C1)C(=O)c1ccoc1C (centres undefined) gave an inhibition of -3.45%. Compound Cc1cc(NC(=O)CSc2nnc(-c3ccc(S(=O)(=O)N4CCCC4)cc3)n2C)no1 has an inhibition of -6.04%. Work on O=C(Nc1cc(S(=O)(=O)N2CCCCCC2)ccc1OCC(F)(F)F)c1cnccn1 yielded an inhibition of 9.9%. With Cn1c(=O)[nH]c2nncnc2c1=O the inhibition was 12.4%. CCCCn1c(N)c(N(CCC(C)C)C(=O)COC(=O)c2cccnc2Cl)c(=O)[nH]c1=O showed an inhibition of 17.4%. Compound CC(=O)Nc1ccc(S(=O)(=O)NCC(=O)NCCc2ccc(S(N)(=O)=O)cc2)cc1 has an inhibition of -0.25%. Compound O=C(N=C1N=C2C=CC(Br)=CN2Cc2ccccc21)c1ccc([N+](=O)[O-])cc1[N+](=O)[O-] has an inhibition of 61.8%. Work on CCOc1ccc(NC(=O)CCN2CCCCC2)cc1 yielded an inhibition of -37.2%. Work on CCOc1ccc(OCCN2CCCCC2)cc1 yielded an inhibition of 8.17%. For O=C(CSc1nnc(Cn2nnc3ccccc32)o1)Nc1cccc(Cl)c1, the inhibition was 3.51%. N#CCO/N=C(\c1ccccc1)c1ccncc1 gave an inhibition of 0.55%. Compound O=c1oc2ccccc2c(Nc2cccc3ccccc23)c1[N+](=O)[O-] has an inhibition of 21.2%. O=c1oc2ccccc2c(Nc2ccc(O)cc2)c1[N+](=O)[O-] showed an inhibition of 35.3%. In the case of COc1ccc(S(=O)(=O)N2CCN(C)CC2)cc1C, the inhibition is reported as 0.44%. In the case of N#Cc1ccsc1NC(=O)C1CC(=O)N(Cc2ccccc2)C1 (centres undefined), the inhibition is reported as 50.7%. In the case of Cc1nn(CC(=O)N2CCc3ccccc3C2)c(C)c1Cl, the inhibition is reported as 10.6%. CCOC(=O)c1c(NC(=O)CN2CCOCC2)sc(C(=O)NC)c1C showed an inhibition of -15.7%. For CCOC(=O)c1c(NC(=O)CCN2CCOCC2)sc(C)c1-c1ccccc1, the inhibition was 55.4%. Compound O=C(Nc1ncc2c(n1)-c1ccccc1OC2)c1ccc(Cl)cc1 has an inhibition of 75.5%. Compound O=C(Nc1ncc2c(n1)-c1ccccc1OC2)c1ccccc1Cl has an inhibition of 13.6%. Compound COc1ccc(C(CNC(=O)c2cccc(S(=O)(=O)NCc3ccccc3)c2)N(C)C)cc1 (centres undefined) has an inhibition of -0.497%. With O=C(NCc1ccc2c(c1)OCO2)c1c(Cl)cccc1Cl the inhibition was 3.82%. In the case of O=C(NCc1ccc2c(c1)OCO2)c1ccc(Br)s1, the inhibition is reported as 70.4%. CC(C)(C)OC(=O)[C@H](Cc1ccccc1)NC(=O)c1nc[nH]c1C(=O)N1CCNCC1 gave an inhibition of 9.16%. In the case of Cc1ccc(NC(=O)C2(c3ccc([N+](=O)[O-])cc3)CCCC2)cc1, the inhibition is reported as 56.9%. For CCOC(=O)C1CCN(c2c(-c3ccccc3)c3cc(Cl)ccc3[nH]c2=O)CC1, the inhibition was -6.2%. In the case of CN(Cc1ccccc1)C(=O)c1[nH]cnc1C(=O)N[C@@H](Cc1ccccc1)C(=O)OC(C)(C)C, the inhibition is reported as 57.5%. For COc1ccc(NC(=O)c2cc(CC(C)C)on2)cc1OC, the inhibition was 27.3%. For CC(C)Cc1cc(C(=O)Nc2cc(Cl)ccc2Cl)no1, the inhibition was 75.3%. CSc1ccccc1NC(=O)c1cc(CC(C)C)on1 showed an inhibition of 77.5%. For CC(C)Cc1cc(C(=O)Nc2ccc3c(c2)OCO3)no1, the inhibition was 79%. Work on COc1ccc(NC(=O)c2ccc(NC(=O)c3cccs3)cc2)cc1 yielded an inhibition of 17.2%. For Cc1ccc(S(=O)(=O)N(C)/N=C2/C(=O)N(CC(=O)O)c3ccccc32)cc1, the inhibition was -9.17%. Work on CC/C(=N\NC(=O)Nc1ccccc1)c1c(O)n(Cc2ccccc2)c(=O)[nH]c1=O yielded an inhibition of 0.07%. With O=C(/C=C/c1ccc(Br)cc1)Nc1ccc(S(=O)(=O)Nc2ncccn2)cc1 the inhibition was 21.5%. In the case of CCOc1ccccc1NC(=O)CCS(=O)(=O)c1cccs1, the inhibition is reported as 1.98%. Work on O=C(NCc1ccccn1)c1ccccc1OCc1ccc(F)cc1 yielded an inhibition of -9.24%. C/C(=N\NC(=O)c1cccc(Br)c1)c1ccc(Br)cc1 showed an inhibition of 5.12%. For C/C(=N/NC(=O)c1ccncc1)c1c[nH]c2ccccc12, the inhibition was 52.8%. Compound C/C(=N/NC(=O)c1ccccn1)c1c[nH]c2ccccc12 has an inhibition of 53%. With C/C(=N/NC(=O)c1ccccn1)c1ccc(O)cc1 the inhibition was 65.9%. With C/C(=N\NC(=O)c1cccc(Br)c1)c1cccnc1 the inhibition was -8.7%. In the case of C/C(=N\NC(=O)c1ccccn1)c1ccc(Cl)cc1, the inhibition is reported as 65.9%. CCC(CC)=NNC(=O)c1ccccc1OCc1ccc(F)cc1 gave an inhibition of 1.96%. CC(=O)NC(c1ccc(C(C)C)cc1)c1c(O)ccc2ccccc12 (centres undefined) showed an inhibition of -3.1%. With Cc1cc(C)c(S(=O)(=O)N2CCCC(C(=O)N3CCCC3)C2)c(C)c1 (centres undefined) the inhibition was -5.37%. CCn1c(=O)n(CC)c2cc(NS(=O)(=O)c3ccccc3)ccc21 gave an inhibition of 5.29%. Work on COC(=O)c1c(-c2cccnc2)csc1NC(=O)c1cc(C)on1 yielded an inhibition of 39.4%. CC(C)c1ccc(NC2CCCN(C(=O)CCc3cnn(C)c3)C2)cc1 (centres undefined) showed an inhibition of -5.85%. Compound CC(=O)c1sc(NC(=O)CN2C(=O)CCC2=O)nc1C has an inhibition of -3.51%. Work on O=c1cc([O-])[n+]2c3n1CCCN3CCC2 yielded an inhibition of -14.7%. For COc1ccc(C(=O)N/N=C(\C)CC(=O)Nc2ccccn2)cc1OC, the inhibition was -1.08%. Work on COc1cc(C(=O)N/N=C(\C)c2ccccn2)cc(OC)c1OC yielded an inhibition of 36.9%. With CCn1c(SCC(=O)Nc2cc(Cl)ccc2OC)nnc1C1CC1 the inhibition was 1.4%. Work on COc1ccc(NC(=O)COc2nc(N(C)C)nc(N(C)C)n2)cc1 yielded an inhibition of -4.63%. Work on COc1ccc(CCC(=O)NC2CCCN(Cc3ccc(Cl)cc3)C2)cc1OC (centres undefined) yielded an inhibition of 7.24%. Work on OCC[C@@H]1C[C@@H](O)[C@H](O)[C@@]2(OCCc3ccccc32)O1 yielded an inhibition of -1.04%. For COc1cc(OC)cc(C(=O)NNC(=O)C2CCCC2)c1, the inhibition was -10.6%. CC(=O)N1CCc2c(sc(NC(=O)C3CC3)c2-c2nc3ccccc3s2)C1 gave an inhibition of 12.5%. With CC(C)N1CCc2c(sc(NC(=O)c3nc4ccccc4s3)c2C(N)=O)C1 the inhibition was 77.9%. Cc1cccc(N(CC(=O)NC(C)(C)C)C(=O)CS(=O)CC(=O)Nc2ccc(F)cc2)c1 (centres undefined) showed an inhibition of -8.34%. In the case of COc1ccc(-c2nnc(SCc3ccc(C(=O)O)cc3)n2N)cc1, the inhibition is reported as -5.97%. With O=C(CCS(=O)(=O)Cc1ccccc1)Nc1nncs1 the inhibition was 60.5%. With Cc1nnc(NC(=O)CCS(=O)(=O)Cc2ccccc2)s1 the inhibition was 57.7%. Compound COCCSc1nnc(NC(=O)CS(=O)(=O)c2ccccc2)s1 has an inhibition of 2.87%. O=C(CS(=O)(=O)c1ccccc1)Nc1ncc([N+](=O)[O-])s1 gave an inhibition of -8.38%. With O=C(Cc1csc(Nc2nc(=S)[nH]c3ccccc23)n1)N1CCN(c2cccc(C(F)(F)F)c2)CC1 the inhibition was -8.89%. In the case of CC(=O)N(Cc1ccccc1)Cc1nc2sc(C)c(C)c2c(=O)[nH]1, the inhibition is reported as 5.06%. Work on O=C(CN1C(=O)CSc2ccc(S(=O)(=O)N3CCOCC3)cc21)NCCCN1CCCCC1 yielded an inhibition of -5.81%. With Cc1ccc(S(=O)(=O)CC(=O)Nc2ccc(Cl)cn2)cc1 the inhibition was 53.5%. COc1ccc([N+](=O)[O-])cc1/C=N/NC(=O)CNC(=O)c1cccc(F)c1 showed an inhibition of 23.1%. With CSc1nc2sc3c(c2c(=O)[nH]1)CCC(C)C3 (centres undefined) the inhibition was -4.35%. CC(C)CCOCc1nc2sc3c(c2c(=O)[nH]1)CCC(C)C3 (centres undefined) showed an inhibition of 27.8%. O=C(Cc1c[nH]c2ccccc12)NCc1ccc(Cl)cc1 gave an inhibition of 12.5%. For NC(=O)CCc1c[nH]c2ccccc12, the inhibition was -20.3%. Work on O=C(CCc1c[nH]c2ccccc12)NCCc1ccc(Cl)cc1 yielded an inhibition of -0.44%. In the case of O=C(CCc1c[nH]c2ccccc12)NCc1ccc2c(c1)OCO2, the inhibition is reported as 6.21%. O=C(CCCc1c[nH]c2ccccc12)NCc1ccc2c(c1)OCO2 gave an inhibition of 7.12%. For CC(=O)N[C@@H](Cc1c[nH]c2ccccc12)C(=O)OCc1ccc(C#N)cc1, the inhibition was 5.82%. For CCOC(=O)CNC(=O)CSc1ncnc2c1nnn2-c1ccc(F)cc1, the inhibition was 71.2%. Work on COc1ccc(-c2sccc2C(C)C(=O)O)cc1 (centres undefined) yielded an inhibition of 1.98%. With CCOc1ccc(S(=O)(=O)NCCC(=O)N2CCN(c3ccccc3O)CC2)cc1 the inhibition was 0.02%. In the case of Cc1cc(C)nc(NS(=O)(=O)c2ccc(NC(=O)c3ccc(S(=O)(=O)N4CCOCC4)cc3)cc2)n1, the inhibition is reported as 14.6%. CCOCC(=O)Nc1nnc(COC)s1 gave an inhibition of 9.42%. For CC(=O)c1ccc(N2CCN(S(=O)(=O)c3cc4[nH]c(=O)c(=O)[nH]c4cc3C)CC2)cc1, the inhibition was -6.88%. With Cc1nnc(N/N=C/c2c(Cl)cccc2Cl)n1N the inhibition was 18.3%. NC(=O)N/N=C/c1ccc(-c2ccc([N+](=O)[O-])cc2)o1 gave an inhibition of 45.3%. For COc1ccc(/C=N/Nc2nnc(C)n2N)cc1OC, the inhibition was -3.85%. Compound Cc1nnc(N/N=C/c2cc([N+](=O)[O-])c(N3CCC(C)CC3)cc2N2CCC(C)CC2)n1N has an inhibition of 37.3%. Compound CC1CCN(c2ccc(/C=N/n3nnnc3N)cc2[N+](=O)[O-])CC1 has an inhibition of 6.33%. NC(=S)N/N=C/c1ccc(-c2ccc([N+](=O)[O-])cc2)o1 showed an inhibition of 63.3%. For CC(C)(C)c1nnc(N/N=C/c2ccc(Br)cc2)n(N)c1=O, the inhibition was 12%. In the case of CCOc1cc(/C=N/Nc2nnc(C)n2N)ccc1O, the inhibition is reported as 2.89%. For COc1ccc(N(CC(=O)NCCc2ccccc2)C(=O)CCC(=O)Nc2ccccn2)cc1, the inhibition was -3.83%. Work on CC(C)N(CCNC(=O)c1ccc(CS(=O)(=O)c2c(Cl)cccc2Cl)o1)Cc1ccccc1 yielded an inhibition of 15.8%. Compound Cc1ccc(S(=O)(=O)N2CCOCC2)cc1C(=O)OCC(=O)N(Cc1ccccc1)C(C)C has an inhibition of 0.48%. Work on O=C(CNC(=O)c1cccs1)NCC(=O)OCc1ccc(Cl)cc1 yielded an inhibition of 15.7%. CCN(CC)S(=O)(=O)c1ccc(N2CCOCC2)c(NS(=O)(=O)c2ccc(OC)cc2)c1 showed an inhibition of -8.38%. Compound CCc1nc(NC(C)C)c2oc3ccccc3c2n1 has an inhibition of 8.44%. In the case of Cc1nnc(N/N=C\c2ccc(-c3cccc(C(=O)O)c3)o2)n1N, the inhibition is reported as 12.4%. Cc1nnc(N/N=C\c2ccc(-c3ccccc3[N+](=O)[O-])o2)n1N gave an inhibition of 63.6%. CCOc1cc2c(cc1OCC)C(c1ccc(F)cc1)NCC2 (centres undefined) showed an inhibition of 19.2%. With CC(CNC(=O)c1ccc(OC2CCN(Cc3ccccn3)CC2)cc1)Oc1cccnc1 (centres undefined) the inhibition was 0.447%. For COc1ccc(CNC(=O)CCCc2ccccc2)cc1, the inhibition was 1.45%. In the case of COc1ccc(CCNC(=O)CCCc2ccccc2)cc1OC, the inhibition is reported as 26.3%. In the case of CN(CC(=O)Nc1ccc(F)c(F)c1)S(=O)(=O)c1cccc2cccnc12, the inhibition is reported as 0.37%. O=C(OCc1c(Cl)cccc1Cl)c1cccnc1Cl gave an inhibition of 33.3%. Work on O=C(COC(=O)c1ccccn1)Nc1c(Cl)cccc1Cl yielded an inhibition of 8.09%. N#Cc1ccc(COC(=O)c2ccccn2)cc1 showed an inhibition of 55.2%. O=C(OCc1ccc(Cl)c(Cl)c1)c1cnccn1 gave an inhibition of 4.21%. In the case of COC(=O)c1ccc(COC(=O)c2cnccn2)cc1, the inhibition is reported as 55.1%. O=C(COC(=O)c1ccccn1)Nc1ccccc1Cl showed an inhibition of 3.22%. Compound O=C(OCc1c(Cl)cccc1Cl)c1cnccn1 has an inhibition of 17.6%. For COC(=O)c1ccc(OC(=O)c2ccccn2)cc1, the inhibition was 42%.
